Data as given in PubChem BioAssay (NCI).
This is part of a sample that, as a whole, favours compounds with a hit. Of some 79,000 tested, about 15% had one in any assay. Values without a mark were called inactive. Active and inactive are the calls of the source. Rule as the data show it: active = growth inhibition above about 70%; inactive = the rest.

Columns and labels:
[1] = NCI Yeast Anticancer Drug Screen. Data for the rad50 strain (AID 155);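 also: 0% = growth of vehicle-only cultures of the same strain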; conditions: S. cerevisiae rad50 strain growth inhibition, stronger effect = higher value
How it was run: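 DNA repair mutant yeast, compound exposure, growth read-out; inhibition is taken relative to vehicle.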

[2] = NCI Yeast Anticancer Drug Screen. Data for the mec2-1 strain (AID 157); conditions: S. cerevisiae mec2-1 strain, stronger effect = higher value
How it was run: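 Vehicle-treated cultures served as reference for growth inhibition of compound-exposed mec2-1 yeast.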

[3] = NCI Yeast Anticancer Drug Screen. Data for the sgs1 mgt1 strain (AID 161);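 also: 0% = growth of cultures given vehicle only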; conditions: S. cerevisiae sgs1 mgt1 strain, stronger effect = higher value
How it was run: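 Inhibition of yeast growth, normalised to vehicle-treated controls, is reported for a strain bearing genetic alterations in DNA damage repair.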

[4] = NCI Yeast Anticancer Drug Screen. Data for the cln2 rad14 strain (AID 165);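 also: 0% = growth equal to vehicle treated cultures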; conditions: S. cerevisiae cln2 rad14 strain, stronger effect = higher value
How it was run: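 Each compound was tested on cln2 rad14 yeast. Inhibition of growth was calculated against vehicle-exposed controls.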

[5] = NCI Yeast Anticancer Drug Screen. Data for the bub3 strain (AID 167); conditions: S. cerevisiae bub3 mutant strain, stronger effect = higher value
How it was run: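 In this screen, a yeast mutant lacking normal mitotic checkpoint function is challenged with compound. Relative growth versus vehicle gives the inhibition value.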

[6] = NCI Yeast Anticancer Drug Screen. Data for the mlh1 rad18 strain (AID 175); conditions: S. cerevisiae mlh1 rad18 strain growth inhibition, stronger effect = higher value
How it was run: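 Vehicle-treated cultures served as the reference for growth inhibition in a yeast strain carrying DNA damage repair alterations exposed to each compound.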

[7] = at 5.0 µM (retest, dose inferred, filed as 0.5)
[8] = at 50.0 µM (retest, dose inferred, filed as 5.0)

Compound | growth inhibition [1, 7] | growth inhibition [1, 8] | growth inhibition ([1]; at 50.0 µM) | growth inhibition [2, 7] | growth inhibition [2, 8] | growth inhibition ([2]; at 50.0 µM) | growth inhibition [3, 7] | growth inhibition [3, 8] | growth inhibition ([3]; at 50.0 µM) | growth inhibition [4, 7] | growth inhibition [4, 8] | growth inhibition ([4]; at 50.0 µM) | growth inhibition [5, 7] | growth inhibition [5, 8] | growth inhibition ([5]; at 50.0 µM) | growth inhibition [6, 7] | growth inhibition [6, 8] | growth inhibition ([6]; at 50.0 µM)
COc1ccc2c(c1)C1(C)CCCC(C)(C(=O)O)C1CC2 (stereo not given) | -8% | 99% (active) | 99.5% (active) | -7% | 99% (active) | 99.5% (active) | 1% | 99% (active) | 99.6% (active) | -103% | 99% (active) | 96.8% (active) | -8% | 93% (active) | 99% (active) | 2% | 98% (active) | 99.5% (active)
CCCCC(=O)c1nc(N(CC2CCCCC2)C(=O)NC)sc1N | -3% | 11% | 1.8% | -4% | 35% | -13.4% | -1% | 57% | 7.75% | -1% | 7% | 44.2% | -3% | 33% | 6.3% | -3% | 12% | 16.8%
CC(Cc1ccccc1)NN1CCOC(c2ccccc2)C1C (stereo not given) | 2% | 66% | 32.1% | -2% | 56% | 56.8% | 0% | 78% (active) | 64.2% | -1% | 16% | 13.1% | 9% | 59% | 46% | -3% | 72% (active) | 73% (active)
C=CCOC(=O)N(C(=O)OCC=C)C(Cc1ccc(O)cc1)C(=O)NNc1ccccc1 (stereo not given) | 17% | 65% | 53.4% | 2% | 33% | 44.5% | 11% | 51% | 69.7% | 5% | 56% | 39% | 16% | 90% (active) | 70% | 20% | 62% | 84.3% (active)
CSC(=S)NN=C(c1ccccn1)c1ccccn1 | 78% (active) | 96% (active) | 94% (active) | 24% | 31% | 97.8% (active) | 92% (active) | 99% (active) | 85.4% (active) | 4% | -19% | 91.7% (active) | -5% | 96% (active) | -8.05% | 78% (active) | 80% (active) | 36%
CC(=O)OCC1OC(OC2CCCc3c(O)c4c(c(O)c32)C(=O)c2ccccc2C4=O)C(OC(C)=O)C(OC(C)=O)C1OC(C)=O (stereo not given) | 32% | 96% (active) | 97.6% (active) | -8% | 98% (active) | 99.5% (active) | 16% | 98% (active) | 98.8% (active) | 2% | 96% (active) | 28.9% | 16% | 98% (active) | 99.2% (active) | 19% | 97% (active) | 82.1% (active)
Cc1ccc(COCO)c(O)c1 | -1% | -8% | -6.7% | 0% | 2% | 35.8% | 2% | -4% | -10.8% | -7% | -3% | -18.1% | -3% | -4% | -0.15% | -1% | -4% | -16.4%
ClC1(c2ccccc2)c2ccccc2-c2ccccc21 | -26% | 98% (active) | 92.2% (active) | 4% | 99% (active) | 95.6% (active) | -6% | 98% (active) | 83.9% (active) | -1% | 92% (active) | 8.7% | 4% | 98% (active) | 95.8% (active) | 0% | 94% (active) | 97.1% (active)
CCN=C(N)Nc1nc(-c2ccc(Cl)cc2)cs1 | 10% | 99% (active) | 98.8% (active) | 0% | 99% (active) | 96.8% (active) | 8% | 99% (active) | 91.8% (active) | 9% | 99% (active) | 76.3% (active) | 7% | 98% (active) | 96.3% (active) | 9% | 99% (active) | 96.8% (active)
O=[N+]([O-])/C(Cl)=C/C(=C1/Nc2ccccc2O1)[N+](=O)[O-] | 17% | 87% (active) | 79.9% (active) | -11% | 47% | 65.6% | -14% | 48% | 72.5% (active) | -12% | 47% | 65.4% | – | – | – | 17% | 75% (active) | 69%
CCCCCN(CCCCC)CCCNc1ccc(C)c2sc3ccccc3c(=O)c12 | 98% (active) | 96% (active) | 98.4% (active) | 99% (active) | 98% (active) | 99% (active) | – | – | – | 99% (active) | 95% (active) | 95% (active) | 99% (active) | 96% (active) | 98% (active) | 99% (active) | 97% (active) | 97.5% (active)
O=C(Nc1ccccc1Cl)c1ccc(Cl)c(Cl)c1 | 4% | 0% | -0.85% | 4% | 2% | 1% | 1% | 1% | 10.2% | 2% | -2% | 29.6% | – | – | – | -1% | 1% | -18.2%
COc1ccc(C(=O)C2=C(C)Nc3ccc(Br)cc3S2)cc1 | -2% | 27% | 4.55% | -2% | 20% | 14.1% | -12% | 44% | -4.7% | – | – | – | -9% | 38% | -0.3% | -7% | 23% | 12.4%
CCOc1ccc2c(c1)[n+]([O-])c(-c1ccccc1)c(N)[n+]2[O-] | 23% | 98% (active) | 99.2% (active) | 28% | 99% (active) | 99.3% (active) | 27% | 99% (active) | 99.2% (active) | 37% | 98% (active) | 98.6% (active) | – | – | – | 66% | 98% (active) | 98.8% (active)
CN(C)CCCN1c2ccc3ccccc3c2Sc2cccc(Cl)c21 | 7% | 99% (active) | 98.3% (active) | 19% | 99% (active) | 97.3% (active) | -1% | 99% (active) | 97.9% (active) | 2% | 99% (active) | 96% (active) | – | – | – | 25% | 99% (active) | 98.2% (active)
O=C(SC(O)c1ccc(Cl)cc1)c1ccccc1 (stereo not given) | -7% | 58% | 79.8% (active) | -7% | 57% | 74.5% (active) | -3% | 68% | 85.3% (active) | – | – | – | -5% | 57% | 64.9% | -8% | 60% | 81.8% (active)
CCN(CC)Cc1ccc(Nc2cc(C)nc(/N=C(\N)Nc3ccc(Cl)c(Cl)c3)n2)cc1 | 66% | 97% (active) | 97.3% (active) | 55% | 98% (active) | 95.3% (active) | 59% | 98% (active) | 98.1% (active) | 11% | 97% (active) | 82.5% (active) | 7% | 98% (active) | 94.2% (active) | 55% | 98% (active) | 97.3% (active)
Cc1ccc[n+](CC(=O)C2CCC3C4CC=C5CC(O)CCC5(C)C4CCC23C)c1 (stereo not given) | 2% | 28% | 95.4% (active) | 1% | 24% | 98.2% (active) | 5% | 64% | 98.8% (active) | – | – | – | 3% | 27% | 96.8% (active) | -4% | 24% | 98% (active)
O=S1(=O)CCc2ccccc2C(Br)C1Br (stereo not given) | 13% | 98% (active) | 100% (active) | 7% | 99% (active) | 99.6% (active) | – | – | – | 17% | 99% (active) | 98.3% (active) | -6% | 99% (active) | 98.2% (active) | 10% | 99% (active) | 99.3% (active)
CN1C(=O)OC(C)(c2ccccc2)C1=O (stereo not given) | -3% | 4% | -14.7% | -2% | -3% | -1.1% | -2% | 0% | -13.6% | – | – | – | 2% | -7% | -11.8% | 0% | 8% | -2.55%
COc1ccc2ccc(/C=C/[N+](=O)[O-])cc2c1OC | 48% | 98% (active) | 55.1% | 40% | 99% (active) | 88.2% (active) | – | – | – | 41% | 99% (active) | 37.9% | 67% | 99% (active) | 85.3% (active) | 37% | 98% (active) | 67.6%
Cc1ccc(NC(Nc2ccc(C)cc2C)=C(/C=C(\Cl)[N+](=O)[O-])[N+](=O)[O-])c(C)c1 | 99% (active) | 97% (active) | 96.6% (active) | 99% (active) | 97% (active) | 96.1% (active) | 99% (active) | 97% (active) | 95.5% (active) | – | – | – | 99% (active) | 97% (active) | 96% (active) | 99% (active) | 96% (active) | 96.3% (active)
